In test [1] the target is T1, Estrogen receptor (Homo sapiens) + Estrogen receptor beta (Homo sapiens) (UniProt P03372+Q92731). The experiment in a line: OT_ER_ERaERb_0480: Odyssey Thera (OT) 8-hour HEK293T Protein-Complementation Assay for Estrogen Receptor-alpha/-beta Heterodimer (AID 2283352). The method, boiled down:
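Fluorescence increase from reconstituted reporter fragments, quantified by laser scanning cytometer, reflects ER-alpha/ER-beta heterodimer formation in human HEK293T cells. Exposure 8 h; positive-direction fitting against DMSO vehicle.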

Test [2] has as its target T1, Estrogen receptor (Homo sapiens) + Estrogen receptor beta (Homo sapiens). As to the kind of experiment: OT_ER_ERaERb_1440: Odyssey Thera (OT) 24-hour HEK293T Protein-Complementation Assay for Estrogen Receptor-alpha/-beta Homodimer (AID 2283356).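 Further: heteromer of ER alpha and ER beta binding domains; hits raise reporter fluorescence and both agonists and antagonists give an increase.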 The method, boiled down: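 Fragment complementation between ER alpha (310-547) and ER beta (263-489) ligand-binding domains in HEK293T cells; signal read 24 h post-dosing by laser scanning cytometer. Gain of fluorescence relative to DMSO fitted.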

Test [3] deals with Estrogen receptor beta (Homo sapiens) (UniProt Q92731). The experiment in a line: OT_ER_ERbERb_0480: Odyssey Thera (OT) 8-hour HEK293T Protein-Complementation Assay for Estrogen Receptor-beta/-beta Homodimer (AID 2283357).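 Further: active means signal gain over DMSO baseline.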 The method, boiled down: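 ER-beta LBD homodimer PCA stably expressed in HEK293T; 8 h compound exposure, then formaldehyde fixation and Draq5 staining. Gain in nuclear/cytoplasmic fluorescence intensity versus DMSO vehicle, read on laser scanning cytometer.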

For test [4], the target named is Androgen Receptor/SRC-1 Co-activator, AR (gene 367) (UniProt P10275). The experiment in a line: OT_AR_ARSRC1_0960: Odyssey Thera (OT) 16-hour HEK293T Protein-Complementation Assay for Androgen Receptor/SRC-1 Co-activator (AID 2283353).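 Further: actives raise the signal above DMSO so potency reflects increased AR and SRC-1 complex.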 The method, boiled down: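 Stable HEK293T line carries AR and SRC-1 each linked to a Venus fragment; chemicals are applied for 16 h, cells imaged at two wavelengths, and the 488 nm nucleus/cytoplasm ratio is taken as the signal, rising relative to DMSO.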

Test [5] shares this target. The experiment in a line: OT_AR_ARSRC1_0480: Odyssey Thera (OT) 8-hour HEK293T Protein-Complementation Assay for Androgen Receptor/SRC-1 Co-activator (AID 2283354).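 Further: hits raise the complementation signal above DMSO so AC50 marks enhancers.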 The method, boiled down: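 Reconstituted split-Venus YFP signal from AR–SRC-1 interaction, read by imaging 8 h post-dose in stable HEK293T lines. The 488 nm nucleus-to-cytoplasm ratio (≥400 cells/image) was fitted upward against DMSO.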

Test [6] addresses Retinoic acid receptor alpha (Homo sapiens) (UniProt P10276). As to the kind of experiment: NVS_NR_hRAR_Antagonist: NovaScreen (NVS) Nuclear Receptor Binding Assay for human Retinoic Acid Alpha Receptor Antagonism (RAR) (AID 2283358). In a few lines: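 RARalpha antagonism was read by TR-FRET as loss of binding signal versus DMSO, 2 h after chemical addition, in a biochemical format. Single-concentration duplicates (25 uM) were run first, and actives were retested in concentration series.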

Test [7] concerns the target human Peroxisome Proliferator-activated Receptor alpha (PPARa), PPARA (gene 5465) (UniProt Q07869). As to the kind of experiment: NVS_NR_hPPARa: NovaScreen (NVS) Nuclear Receptor Binding Assay for human Peroxisome Proliferator-activated Receptor alpha (PPARa) (AID 2283359).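 Further: activity means loss of TR-FRET signal versus DMSO baseline.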 In a few lines: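 Loss of TR-FRET binding signal relative to DMSO was measured 1 h after chemical addition to extracted receptor protein. Chemicals were first tested in duplicate at 25 uM, and actives were followed up in concentration series.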

Test [8] addresses Nuclear receptor subfamily 1 group I member 2 (Homo sapiens) (UniProt O75469). As to the kind of experiment: NVS_NR_hPXR: NovaScreen (NVS) Nuclear Receptor Binding Assay for human Pregnane X Receptor (PXR) (AID 2283365).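 Further: a drop in FRET signal versus DMSO baseline means the compound binds.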 The method, boiled down: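 Human PXR binding measured by TR-FRET in a cell-free format, 2 h exposure. Single-concentration duplicates at 25 uM preceded concentration-response retests of actives; endpoint fitted positively relative to DMSO, loss of signal indicating binding.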

In test [9] the target is rat Androgen Receptor (AR), Ar (gene 24208) (UniProt P15207). As to the kind of experiment: NVS_NR_rAR: NovaScreen (NVS) Nuclear Receptor Binding Assay for rat Androgen Receptor (AR) (AID 2283366). The method, boiled down:
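Actives from a duplicate single-concentration (25 uM) primary run went on to concentration series. Displacement of radioligand was counted by filtration and scintillation, 18 h post-dose, using prostate extracts from testosterone-pretreated rats, with DMSO as baseline.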

Test [10] has as its target Peroxisome proliferator-activated receptor gamma (Homo sapiens) (UniProt P37231). The experiment in a line: NVS_NR_hPPARg: NovaScreen (NVS) Nuclear Receptor Binding Assay for human Peroxisome Proliferator-activated Receptor gamma (PPARg) (AID 2283370). The method, boiled down:
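Fluorescence polarization readout of ligand binding to extracted human PPARg, measured at 2 h. Duplicate single-point screen at 25 uM, then concentration-series retesting; activity defined as signal loss versus DMSO.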

The target of the next test is PGR (gene 5241) (UniProt P06401). The experiment in a line: NVS_NR_hPR: NovaScreen (NVS) Nuclear Receptor Binding Assay for human Progestron Receptor (PR) (AID 2283360).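 Further: active means loss of bound radioligand signal versus DMSO baseline.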 In a few lines: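 Competitive displacement of a labelled radioligand from T47D-derived receptor protein is measured in a cell-free format. Initial testing uses 25 uM in duplicate, with positive and negative controls on every plate.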

Test [11] deals with human Thyroid Receptor Alpha (TRa), THRA (gene 7067) (UniProt P10827). The experiment in a line: NVS_NR_hTRa_Antagonist: NovaScreen (NVS) Nuclear Receptor Binding Assay for human Thyroid Receptor Alpha Antagonism (TRa) (AID 2283362).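 Further: activity is loss of signal relative to DMSO baseline.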 In a few lines:
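Actives from a duplicate 25 uM single-point screen were retested in concentration series. The cell-free antagonist-format binding assay was read by AlphaLISA chemiluminescence at 1 h, scored as signal loss relative to DMSO.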

For test [12], the target named is mouse Estrogen Receptor alpha (Era), Esr1 (gene 13982) (UniProt P19785). The experiment in a line: NVS_NR_mERa: NovaScreen (NVS) Nuclear Receptor Binding Assay for mouse Estrogen Receptor alpha (Era) (AID 2283378).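 Further: hit means loss of bound radioligand signal relative to DMSO.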 In a few lines:
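Filter radiodetection of radioligand displacement from extracted receptor protein, measured 18 h post-dose. Single 25 uM concentration in duplicate initially, with concentration-series follow-up. Binding loss fitted relative to DMSO.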

The target of test [13] is rat Mineralocorticoid Receptor (MR), Nr3c2 (gene 25672) (UniProt P22199). The experiment in a line: NVS_NR_rMR: NovaScreen (NVS) Nuclear Receptor Binding Assay for rat Mineralocorticoid Receptor (MR) (AID 2283355). In a few lines:
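Primary HTS ran in duplicate at a single 25 uM concentration, with concentration-series follow-up for actives. Receptor source: adrenalectomized rat brain supernatant, cell-free. Radioligand displacement read by scintillation at 24 h, relative to DMSO baseline.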

We go through 16 compounds from PubChem BioAssay (EPA / NIEHS).

As a reminder, the AC50 is the midpoint of the concentration-response curve, whichever way the signal moves.

Records with an inconclusive call do not appear. Activity calls are given as the source filed them. How the source made its calls: active means hit-call score of the fitted dose curve at least 0.9, where 1 is the maximum; inconclusive means response in the unintended direction; inactive means score below 0.9.

Chain of mouse Estrogen Receptor alpha (Era), Esr1 (gene 13982) (P19785 whole entry, looked up): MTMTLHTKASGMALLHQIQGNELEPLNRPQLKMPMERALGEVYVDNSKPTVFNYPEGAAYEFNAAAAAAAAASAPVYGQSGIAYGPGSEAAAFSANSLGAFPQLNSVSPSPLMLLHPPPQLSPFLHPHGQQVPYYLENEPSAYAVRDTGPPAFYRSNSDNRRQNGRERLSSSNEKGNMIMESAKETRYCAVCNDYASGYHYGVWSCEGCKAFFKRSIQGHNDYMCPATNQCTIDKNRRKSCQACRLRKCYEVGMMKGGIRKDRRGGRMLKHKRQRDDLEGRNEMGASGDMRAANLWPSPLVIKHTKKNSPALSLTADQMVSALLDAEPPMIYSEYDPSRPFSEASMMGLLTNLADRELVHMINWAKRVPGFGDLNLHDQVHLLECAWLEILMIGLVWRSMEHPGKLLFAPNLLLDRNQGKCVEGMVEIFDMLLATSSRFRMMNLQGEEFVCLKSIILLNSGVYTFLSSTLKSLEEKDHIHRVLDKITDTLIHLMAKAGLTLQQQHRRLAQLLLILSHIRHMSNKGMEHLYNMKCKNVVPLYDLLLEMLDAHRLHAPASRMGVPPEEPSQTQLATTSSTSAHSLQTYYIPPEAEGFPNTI
Chain of Retinoic acid receptor alpha (Homo sapiens) (P10276 whole entry, looked up): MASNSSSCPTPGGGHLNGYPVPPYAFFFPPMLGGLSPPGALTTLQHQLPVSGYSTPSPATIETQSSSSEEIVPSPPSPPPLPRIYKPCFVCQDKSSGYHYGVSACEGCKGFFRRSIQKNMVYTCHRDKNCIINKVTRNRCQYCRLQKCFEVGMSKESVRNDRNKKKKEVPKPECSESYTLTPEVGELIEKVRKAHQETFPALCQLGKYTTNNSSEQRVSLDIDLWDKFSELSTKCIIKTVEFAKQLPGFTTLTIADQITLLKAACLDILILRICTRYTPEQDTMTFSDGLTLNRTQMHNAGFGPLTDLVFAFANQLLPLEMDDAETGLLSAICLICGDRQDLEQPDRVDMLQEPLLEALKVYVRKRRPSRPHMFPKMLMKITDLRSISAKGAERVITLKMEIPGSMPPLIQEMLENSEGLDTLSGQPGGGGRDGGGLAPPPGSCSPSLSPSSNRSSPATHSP
Chain of Peroxisome proliferator-activated receptor gamma (Homo sapiens) (P37231 whole entry, looked up): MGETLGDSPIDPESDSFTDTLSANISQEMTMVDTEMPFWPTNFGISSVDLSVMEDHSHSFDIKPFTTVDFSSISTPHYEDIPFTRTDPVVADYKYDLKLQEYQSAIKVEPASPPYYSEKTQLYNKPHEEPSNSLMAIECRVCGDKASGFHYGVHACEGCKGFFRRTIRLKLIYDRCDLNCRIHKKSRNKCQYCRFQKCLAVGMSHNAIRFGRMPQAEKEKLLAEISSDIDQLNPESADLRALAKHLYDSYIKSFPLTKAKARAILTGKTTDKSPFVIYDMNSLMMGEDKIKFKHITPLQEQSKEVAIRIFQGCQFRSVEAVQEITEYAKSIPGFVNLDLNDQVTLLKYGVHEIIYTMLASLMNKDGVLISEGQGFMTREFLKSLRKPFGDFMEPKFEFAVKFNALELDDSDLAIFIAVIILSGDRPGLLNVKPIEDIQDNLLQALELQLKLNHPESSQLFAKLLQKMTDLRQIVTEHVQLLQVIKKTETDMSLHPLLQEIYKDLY
Chain of Nuclear receptor subfamily 1 group I member 2 (Homo sapiens) (O75469 whole entry, looked up): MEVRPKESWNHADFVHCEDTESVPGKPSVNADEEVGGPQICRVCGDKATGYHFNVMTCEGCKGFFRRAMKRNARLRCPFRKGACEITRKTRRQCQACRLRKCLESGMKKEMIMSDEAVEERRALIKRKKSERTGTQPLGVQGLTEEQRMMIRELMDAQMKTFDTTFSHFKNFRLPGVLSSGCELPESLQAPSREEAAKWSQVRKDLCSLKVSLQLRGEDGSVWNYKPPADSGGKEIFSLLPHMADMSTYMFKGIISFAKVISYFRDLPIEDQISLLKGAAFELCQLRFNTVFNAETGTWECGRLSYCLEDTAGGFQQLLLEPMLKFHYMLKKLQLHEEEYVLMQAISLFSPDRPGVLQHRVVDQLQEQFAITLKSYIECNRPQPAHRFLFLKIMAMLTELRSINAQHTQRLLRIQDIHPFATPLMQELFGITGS
Chain of Estrogen receptor beta (Homo sapiens) (Q92731 whole entry, looked up, the tested form may be a part): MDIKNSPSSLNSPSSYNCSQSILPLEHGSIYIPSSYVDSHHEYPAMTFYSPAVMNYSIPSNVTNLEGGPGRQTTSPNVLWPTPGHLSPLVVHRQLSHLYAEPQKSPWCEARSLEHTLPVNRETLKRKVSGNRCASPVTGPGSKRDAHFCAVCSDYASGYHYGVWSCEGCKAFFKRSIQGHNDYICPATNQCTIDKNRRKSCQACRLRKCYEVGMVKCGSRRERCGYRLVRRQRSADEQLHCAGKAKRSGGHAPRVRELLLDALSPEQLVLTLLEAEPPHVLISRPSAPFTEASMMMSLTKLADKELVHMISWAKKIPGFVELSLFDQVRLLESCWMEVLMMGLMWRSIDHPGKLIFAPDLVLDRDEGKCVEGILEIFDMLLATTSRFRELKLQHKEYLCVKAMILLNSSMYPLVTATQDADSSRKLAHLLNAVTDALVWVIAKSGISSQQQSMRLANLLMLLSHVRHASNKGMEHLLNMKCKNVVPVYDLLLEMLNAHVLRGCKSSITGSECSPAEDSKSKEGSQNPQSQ
Chain of human Peroxisome Proliferator-activated Receptor alpha (PPARa), PPARA (gene 5465) (Q07869 whole entry, looked up): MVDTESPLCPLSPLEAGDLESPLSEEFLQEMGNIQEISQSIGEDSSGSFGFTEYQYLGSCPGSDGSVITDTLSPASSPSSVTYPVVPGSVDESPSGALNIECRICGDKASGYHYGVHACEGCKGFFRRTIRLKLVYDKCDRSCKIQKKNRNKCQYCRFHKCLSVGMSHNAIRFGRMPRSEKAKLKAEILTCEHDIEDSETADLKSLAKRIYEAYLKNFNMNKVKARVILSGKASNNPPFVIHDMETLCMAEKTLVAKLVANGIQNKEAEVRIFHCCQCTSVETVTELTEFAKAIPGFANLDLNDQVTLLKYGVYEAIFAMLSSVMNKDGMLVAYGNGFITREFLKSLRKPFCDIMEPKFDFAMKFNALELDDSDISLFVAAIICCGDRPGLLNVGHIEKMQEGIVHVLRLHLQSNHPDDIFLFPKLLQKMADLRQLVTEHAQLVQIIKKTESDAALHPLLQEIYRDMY
T1 sequence (P03372 whole entry, looked up, the tested form may be a part): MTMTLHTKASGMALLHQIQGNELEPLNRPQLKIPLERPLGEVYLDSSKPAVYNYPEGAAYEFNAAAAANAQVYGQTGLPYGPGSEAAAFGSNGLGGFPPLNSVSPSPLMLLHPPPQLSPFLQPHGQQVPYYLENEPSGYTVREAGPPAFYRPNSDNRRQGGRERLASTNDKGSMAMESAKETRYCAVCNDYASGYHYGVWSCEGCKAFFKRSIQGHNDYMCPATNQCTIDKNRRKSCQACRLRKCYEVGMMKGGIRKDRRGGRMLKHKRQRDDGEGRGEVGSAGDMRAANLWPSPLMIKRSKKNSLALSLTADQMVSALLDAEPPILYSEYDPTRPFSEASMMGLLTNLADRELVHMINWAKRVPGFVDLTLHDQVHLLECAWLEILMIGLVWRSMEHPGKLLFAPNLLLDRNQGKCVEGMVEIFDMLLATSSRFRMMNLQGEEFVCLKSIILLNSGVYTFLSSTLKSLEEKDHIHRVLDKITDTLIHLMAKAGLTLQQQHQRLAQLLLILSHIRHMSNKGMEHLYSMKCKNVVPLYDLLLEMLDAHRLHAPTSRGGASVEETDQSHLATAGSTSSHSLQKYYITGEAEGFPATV
T1 sequence (Q92731 whole entry, looked up, the tested form may be a part): as the sequence (Q92731 whole entry, looked up, the tested form may be a part) above
Chain of Androgen Receptor/SRC-1 Co-activator, AR (gene 367) (P10275 whole entry, looked up, the tested form may be a part): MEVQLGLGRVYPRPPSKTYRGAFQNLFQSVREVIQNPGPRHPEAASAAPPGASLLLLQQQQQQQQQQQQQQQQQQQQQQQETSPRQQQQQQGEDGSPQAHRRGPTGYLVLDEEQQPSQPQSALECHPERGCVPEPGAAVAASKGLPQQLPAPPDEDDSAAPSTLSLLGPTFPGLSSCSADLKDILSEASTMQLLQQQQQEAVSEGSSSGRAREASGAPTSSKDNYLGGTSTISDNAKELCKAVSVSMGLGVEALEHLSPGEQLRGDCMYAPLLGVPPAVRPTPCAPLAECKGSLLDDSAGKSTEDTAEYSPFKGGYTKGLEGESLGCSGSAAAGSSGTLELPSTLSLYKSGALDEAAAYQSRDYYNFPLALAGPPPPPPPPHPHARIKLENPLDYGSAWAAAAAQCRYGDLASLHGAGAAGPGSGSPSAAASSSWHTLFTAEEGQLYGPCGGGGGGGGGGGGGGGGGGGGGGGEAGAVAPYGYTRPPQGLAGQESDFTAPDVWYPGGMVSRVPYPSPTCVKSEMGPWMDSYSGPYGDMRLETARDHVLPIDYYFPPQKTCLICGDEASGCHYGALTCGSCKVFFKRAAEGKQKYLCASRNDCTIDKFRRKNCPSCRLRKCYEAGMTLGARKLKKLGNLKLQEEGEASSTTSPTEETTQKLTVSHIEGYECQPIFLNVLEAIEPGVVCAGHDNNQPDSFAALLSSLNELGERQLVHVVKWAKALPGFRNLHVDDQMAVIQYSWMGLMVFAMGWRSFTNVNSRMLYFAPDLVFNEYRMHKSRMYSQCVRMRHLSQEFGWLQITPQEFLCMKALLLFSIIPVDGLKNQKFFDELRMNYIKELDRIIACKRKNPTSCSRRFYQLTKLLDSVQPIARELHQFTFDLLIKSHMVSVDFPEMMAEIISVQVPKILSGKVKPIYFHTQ

Turning to `Cc1ccc(C(C)c2ccc(C)c(C)c2)cc1C`, the AC50 in test [1] is 58 µM (active); in test [2], 83.6 µM (active); in test [3] it was 68.1 µM (active).
`O=C(c1ccccc1)C1CCC1`: the outcome in [1], in test [2] and in [3] was inactive.
On to `CC1=CC[C@H]2C[C@@H]1C2(C)C`, for which the result in test [1], in test [2] and in test [3] was inactive.
As to `NC(=O)c1ccccc1O`, the outcome in test [2] and in test [3] was inactive.
As to `CC(C)c1ccc2c(C(C)C)cc(C(C)C)c(S(=O)(=O)O)c2c1`, the result in test [4] and in test [5] was inactive. For the same compound, the AC50 was 12.9 µM (active) in [6]; 7.37 µM (active) in test [7]; 0.393 µM (active) in [8]; 7.33 µM (active) in test [9]; 4.01 µM (active) in test [10].
Regarding `CC(C)(C)c1n[nH]c(=O)n(N)c1=O`, in the test with PGR (gene 5241), the AC50 is 0.131 µM (active).
As to `CCCCCCCC/C=C\CCCCCCCC(=O)OCCO`, the outcome in [2], in test [3], in test [6], in test [8] and in [10] was inactive. Further, the AC50 in test [7] is 12.5 µM (active).
On to `Cc1ccc(N/N=c2\c(=O)cc/c(=N/Nc3ccc(S(=O)(=O)O)cc3)c2=O)c(C)c1`, for which the outcome in test [1], in test [2] and in test [3] was inactive. For the same compound, the AC50 in test [11] was 18.6 µM (active); in test [8], 2.79 µM (active); in test [10], 16 µM (active).
Turning to `CCN(CCC#N)c1ccc(N=Nc2c(Cl)cc([N+](=O)[O-])cc2Cl)cc1`, the AC50 is 6.24 µM (active) in test [6], 0.433 µM (active) in test [8] and 13.4 µM (active) in test [10].
For `COC(=O)c1c(C)cc(O)c(C)c1O`, the values for the AC50 in test [1], in test [2] and in [3] were 50.4 µM (active), 61.8 µM (active) and 55.5 µM (active), respectively. In [8], the call was inactive.
Regarding `Cc1cc(C)c(C)cc1C`, the compound was classed as inactive in test [7].
With `CC(=O)[C@H]1[C@H](C#N)C[C@H]2[C@@H]3CC=C4C[C@@H](O)CC[C@]4(C)[C@H]3CC[C@@]21C`, the result in test [1], in [2] and in [3] was inactive. Moreover, the AC50 in [12] is 4.26 µM (active).
As for `CN(C)c1ccc(N=Nc2ccccc2C(=O)O)cc1`, the result in test [2], in test [3] and in [12] was inactive.
`C#CC1(O)CC[C@H]2[C@@H]3CCC4=CCCC[C@@H]4[C@H]3CC[C@@]21C` (stereo partly specified): in test [13], the result was inactive. Further, the AC50 with PGR (gene 5241) was 39.6 µM (active); in test [12] it was 6.99 µM (active).
As to `CCCCC/C=C\CCC=O`, the result in test [4], in test [5] and in test [10] was inactive.
Turning to `CCCCCCCC/C=C\CCCCCCCC(=O)O`, the compound was called inactive in test [3]. Moreover, the AC50 was 8.82 µM (active) in test [7], 25 µM (active) in test [10] and 35.8 µM (active) in test [12].
